# Activity calls are given as the source filed them. Rule for the calls: active = hit-call score of the fitted dose curve at least 0.9, where 1 is the maximum; inactive = score below 0.9.
# Read-out: Glutathione S-Transferase (GSTA2), GSTA2 (gene 2939)
# Assay: LTEA_HepaRG_GSTA2: Life Technologies and Expression Analysis (LTEA) Assay for Glutathione S-Transferase (GSTA2) using HepaRG (AID 2283497)
# Conditions: mRNA level, 48 h; actives raise or lower the signal
# Procedure: LTEA_HepaRG is a cell based, multiplexed-readout assay that uses HepaRG, a human liver cell line, with measurements taken at 48 hours after chemical dosing on a 96-well plate.LTEA_HepaRG_GSTA2 is one of 102 assay component(s) measured in the LTEA HepaRG cell culture assay. It is a marker of Oxidative Stress.Data from the assay component LTEA_HepaRG_GSTA2 was analyzed into 1 endpoint. This assay endpoint, LTEA_HepaRG_GSTA2, was analyzed with bidirectional fitting relative to DMSO as the negative control and baseline of activity. Using a type of inducible reporter, measures of mRNA induction for gain or loss-of-signal activity can be used to understand regulation of transcription factor activity. To generalize the intended target to other relatable targets, this assay endpoint is annotated to the transferase intended target family, where the subfamily is alkyl and aryl transferase.
# A total of 1060 chemcials from the ToxCast library were tested in eight-point concentration-response experiments. Cell culture and cytotoxicity assays were conducted at Thermo Fisher Scientific's Custom Services facility (Madison, WI). A single lot of human HepaRG cells (Thermo Fisher Scientific, Frederick, MD) was used for the cell culture experiments. 96-well format collagen type I coated plates of human HepaRG cells were prepared using established methods. Briefly, cryopreserved HepaRG cells were thawed, plated at a density of approximately 100,000 cells/well in HepaRG Thaw, Plate, and General Purpose media (HPRG770, Thermo Fisher Scientific), and incubated for 48 hours. 0.5% DMSO was selected as vehicle control to balance the requisite need of DMSO in HepaRG cultures to maintain differentiation (for example, baseline metabolism, proportions of hepatocytes vs. cholangiocytes), while enabling further hepatic receptor pathway activation (for example, PXR and CAR) in response to chemical exposure. 48 hours after plating, the culture medium was replaced with HepaRG Serum-Free Incudtion Media. Cells were exposed to each test chemical in duplicate and maintained in CO2 incubators for another 48 hours. Chemical plates were thawed to room temperature and 200x concentrations of treatment groups were prepared. 8-point conentration-reponse curves were made with the highest exposure at 100 uM, followed by half-log dilutions, all in 0.5% DMSO. Each test plate contained variouse controls, induction positive controls (1mM phenobarbital), cytotoxicity positive controls ([…] aflatoxin B1), vehicle controls (0.5% DMSO), and total lysis controls (0.5% DMSO). Cell morphology images were taken using an Essen IncuCyte FLR automated microscope, with six 96-well plates imaged in about 24 minutes. Images were captured and exported and JPEG files. Spent culture media was transfered to black-well plates for the LDH assay, and remaining media was sorted at -80 C for later use. Cells were treated with RLT buffer and frozen until shipped for gene expression analysis. Total RNA was isolated from the cell suspension in 75 uL of Buffer RLT (Qiagen, Germantown, MD 20874) by Quintiles/Expression Analysis (Durham, NC) using a custom isolation procedure. Total RNA from each plate well was transferred to a preamplification plate. Fluidigm's 96.96 Dynamic ArrayTM (Fluidigm, Amsterdam, the Netherlands) technology was used for gene expression analyses by quantitative reverse transcription polymerase chain reaction (qRT-PCR, performed by Quintiles/Expression Analysis, Durham, NC)89. Standard TaqManTM Assays (Applied Biosystems/ThermoFisher Scientific, Foster City, CA) were used to assess the expression of 93 genes selected based on their selectivity and sensitivity to important hepatic receptors known to be modulated by environmental chemicals; importance in human hepatocyte functionality; and hepatotoxicity. […]
Structure (SMILES),AC50,outcome
CC[C@H](c1ccc(O)cc1)[C@@H](CC)c1ccc(O)cc1,87.3 µM (active),–
CCC(C)(C)C1CCC(O)CC1 (stereo not given),–,inactive
C=C(C)C(=O)OCCC(F)(F)C(F)(F)C(F)(F)C(F)(F)C(F)(F)C(F)(F)F,–,inactive
OCCC(F)(F)C(F)(F)C(F)(F)C(F)(F)C(F)(F)C(F)(F)C(F)(F)C(F)(F)F,–,inactive
CCCCC(CC)COC(=O)CCCCC(=O)OCc1ccccc1 (stereo not given),–,inactive
CC#C[C@]1(O)CC[C@H]2[C@@H]3CCC4=CC(=O)CCC4=C3[C@@H](c3ccc(N(C)C)cc3)C[C@@]21C,71.5 µM (active),–
CCCOC(=O)c1ccc(O)cc1,–,inactive
CN(C)C=O,–,inactive
OC1CCC(C2CCCCC2)CC1 (stereo not given),–,inactive
N#C[C@@H]1CC(F)(F)CN1C(=O)CNC1CC2CCC(C1)N2c1ncccn1 (stereo not given in full),–,inactive
Oc1cccc(O)c1,–,inactive
COC(=O)CCCCC(=O)OC,–,inactive
C[C@@H]1C[C@H]2[C@@H]3CCC4=CC(=O)C=C[C@]4(C)[C@@]3(F)[C@@H](O)C[C@]2(C)[C@@]1(O)C(=O)COP(=O)(O)O,–,inactive
OCCC(F)(F)C(F)(F)C(F)(F)C(F)(F)C(F)(F)C(F)(F)F,–,inactive
CCCCCCCCCCCCc1ccccc1S(=O)(=O)O,80.3 µM (active),–
CCCCCCCCC(=O)O,–,inactive
CCCOc1sc(C(=O)N2CCC(c3cc(CN)ccc3F)CC2)c(C)c1Br,–,inactive
CCCCCCC(=O)O,–,inactive
CC(=O)NC1(c2cccc(F)c2)CCN(CC[C@@]2(c3ccc(Cl)c(Cl)c3)CN(c3ccccc3)C(=O)CO2)CC1,65.1 µM (active),–
Oc1cc2ccccc2c2ccccc12,–,inactive

Structure (SMILES),AC50,outcome
CCCCCCCCCCCCN1CCCC1=O,–,inactive
ClC1=C(Cl)C(Cl)(Cl)C(Cl)=C1Cl,–,inactive
CCc1nn(C2CCCCC2)c2cc(C3(C#N)CCC(C(=O)O)CC3)ccc12 (stereo not given),77.1 µM (active),–
CCN(CC)CCNc1ccc(CNC=O)c2sc3ccc(OC)cc3c(=O)c12,81.8 µM (active),–
COc1ccc([N+](=O)[O-])cc1N,–,inactive
Cc1cc(C)c(O)c(C)c1,–,inactive
Cc1cc(CCN2CCN(c3nsc4ccccc34)CC2)cc2c1NC(=O)CC2(C)C,81.9 µM (active),–
CC(O)CO (stereo not given),–,inactive
CCCCOCCO,–,inactive
CC(C)CCCCCCOC(=O)CCCCC(=O)OCCCCCCC(C)C,–,inactive
CC(C)(C)CC(C)(C)c1ccc(O)c(-n2nc3ccccc3n2)c1,–,inactive
CC(=O)CC(C)(C)O,–,inactive
CCCCCCCC(=O)O,–,inactive
Cc1oc(-c2ccccc2)nc1CCOc1ccc(C[C@H](Nc2ccccc2C(=O)c2ccccc2)C(=O)O)cc1,23.4 µM (active),–
CN1CCN(c2ccccc2/C=C2\SCCN(c3ccc(Cl)c(Cl)c3)C2=O)CC1,–,inactive
CCCCC(CC)COC(=O)CCCCC(=O)OCC(CC)CCCC (stereo not given),–,inactive
CC1=C(/C=C/C(C)=C/C=C/C(C)=C/C(=O)O)C(C)(C)CCC1,5.61 µM (active),–
CCCCCCCCCCCCCCCS(=O)(=O)Oc1ccccc1,–,inactive
CC(C)(C)c1cc(C(C)(C)C)c(O)c(C(C)(C)C)c1,–,inactive
CCOC(=O)CC(O)(CC(=O)OCC)C(=O)OCC,–,inactive

# — PubChem BioAssay (EPA / NIEHS)
